According to PMC7862700, “An all-to-all approach to the identification of sequence-specific readers for epigenetic DNA modifications on cytosine”:

Columns and labels:
Assay in all cases: DAPPL (digital affinity profiling via proximity ligation, sequencing); 10 mM Tris-HCl pH 7.5, 50 mM NaCl, 1 mM DTT, 4% glycerol, room temperature, 30 min; GST-TFs on glutathione beads, 16-mer random dsDNA library, 0.1% formaldehyde crosslink after washing; high values mean tight binding
Conditions in all cases: protein: recombinant; tags: N-terminal GST; dsDNA, one strand shown
[1] = target: T1, FLI1 (Homo sapiens, UniProt Q01543 1-452)
T1 sequence: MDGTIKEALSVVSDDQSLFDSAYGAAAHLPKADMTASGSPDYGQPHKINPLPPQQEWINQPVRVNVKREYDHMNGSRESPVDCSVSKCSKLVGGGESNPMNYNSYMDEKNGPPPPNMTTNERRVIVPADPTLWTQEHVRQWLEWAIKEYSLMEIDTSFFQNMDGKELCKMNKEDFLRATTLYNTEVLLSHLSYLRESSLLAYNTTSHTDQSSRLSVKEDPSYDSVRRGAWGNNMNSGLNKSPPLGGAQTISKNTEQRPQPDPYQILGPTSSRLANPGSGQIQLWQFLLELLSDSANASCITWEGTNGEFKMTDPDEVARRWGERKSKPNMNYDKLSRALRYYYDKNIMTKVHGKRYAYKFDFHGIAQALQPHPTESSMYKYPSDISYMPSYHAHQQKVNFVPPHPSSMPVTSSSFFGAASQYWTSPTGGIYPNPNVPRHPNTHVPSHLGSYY
Procedure, shortened: (§1)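 The binding signal reported is, for every hexamer, its read frequency for a factor over its read frequency for the tag-only sample. Reads came from pools of yeast-expressed, GST-fused human transcription factors on glutathione beads, barcoded with DNA and mixed with that sample, which were incubated with 200 nmole of a random double-stranded 16-mer DNA library in Tris/NaCl/DTT/glycerol buffer at room temperature for 30 min. After washing, the pools were crosslinked with 0.1% formaldehyde, proximity-ligated with BsaI/T4 ligase for 1 h at 37 °C, PCR-amplified and sequenced on an Illumina NextSeq500.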

[2] = target: T2, ELK1 (Homo sapiens, UniProt P19419 1-428)
T2 sequence: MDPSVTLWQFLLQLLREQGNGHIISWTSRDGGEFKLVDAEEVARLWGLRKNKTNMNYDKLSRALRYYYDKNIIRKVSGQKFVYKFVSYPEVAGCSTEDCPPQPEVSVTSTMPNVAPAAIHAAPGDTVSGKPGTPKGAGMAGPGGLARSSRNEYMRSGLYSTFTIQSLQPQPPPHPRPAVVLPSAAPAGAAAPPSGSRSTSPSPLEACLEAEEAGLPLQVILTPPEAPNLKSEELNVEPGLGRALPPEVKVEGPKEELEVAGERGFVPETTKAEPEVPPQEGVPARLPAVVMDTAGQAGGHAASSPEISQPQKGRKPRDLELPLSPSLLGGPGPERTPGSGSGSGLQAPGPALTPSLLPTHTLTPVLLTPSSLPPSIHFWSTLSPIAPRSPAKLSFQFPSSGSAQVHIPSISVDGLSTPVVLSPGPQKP
Procedure, shortened: as §1

[3] = target: T3, GABPA (Homo sapiens, UniProt Q06546 1-454)
T3 sequence: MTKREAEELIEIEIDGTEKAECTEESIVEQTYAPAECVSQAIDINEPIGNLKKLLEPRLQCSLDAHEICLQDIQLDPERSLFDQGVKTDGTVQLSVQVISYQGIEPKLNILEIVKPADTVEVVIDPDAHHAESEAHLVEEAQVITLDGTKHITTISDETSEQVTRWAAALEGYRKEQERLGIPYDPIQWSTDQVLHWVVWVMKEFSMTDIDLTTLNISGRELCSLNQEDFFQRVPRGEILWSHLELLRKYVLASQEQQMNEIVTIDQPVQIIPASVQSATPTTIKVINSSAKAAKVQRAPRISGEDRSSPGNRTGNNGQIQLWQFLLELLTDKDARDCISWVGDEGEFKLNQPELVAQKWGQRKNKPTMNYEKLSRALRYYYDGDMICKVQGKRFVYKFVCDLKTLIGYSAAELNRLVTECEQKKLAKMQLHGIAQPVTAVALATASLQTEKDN
Procedure, shortened: as §1

[4] = target: T4, ERG (Homo sapiens, UniProt P11308 1-479)
T4 sequence: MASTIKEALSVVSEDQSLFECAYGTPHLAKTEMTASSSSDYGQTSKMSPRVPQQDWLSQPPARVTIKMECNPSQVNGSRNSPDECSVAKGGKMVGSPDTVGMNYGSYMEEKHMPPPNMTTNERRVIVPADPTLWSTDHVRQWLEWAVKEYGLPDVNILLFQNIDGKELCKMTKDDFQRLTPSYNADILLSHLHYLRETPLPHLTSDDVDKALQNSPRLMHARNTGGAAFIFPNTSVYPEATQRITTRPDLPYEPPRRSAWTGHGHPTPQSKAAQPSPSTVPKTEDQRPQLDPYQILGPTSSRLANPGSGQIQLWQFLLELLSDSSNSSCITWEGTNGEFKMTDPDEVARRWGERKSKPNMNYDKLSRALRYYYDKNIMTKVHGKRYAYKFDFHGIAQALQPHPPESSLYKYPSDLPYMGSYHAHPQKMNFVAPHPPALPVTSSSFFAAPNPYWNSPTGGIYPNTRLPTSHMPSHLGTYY
Procedure, shortened: as §1

[5] = target: ELF1 (Homo sapiens, UniProt P32519 1-619)
Procedure, shortened: as §1

[6] = target: T5, EHF (Homo sapiens, UniProt Q9NZC4 1-300)
T5 sequence: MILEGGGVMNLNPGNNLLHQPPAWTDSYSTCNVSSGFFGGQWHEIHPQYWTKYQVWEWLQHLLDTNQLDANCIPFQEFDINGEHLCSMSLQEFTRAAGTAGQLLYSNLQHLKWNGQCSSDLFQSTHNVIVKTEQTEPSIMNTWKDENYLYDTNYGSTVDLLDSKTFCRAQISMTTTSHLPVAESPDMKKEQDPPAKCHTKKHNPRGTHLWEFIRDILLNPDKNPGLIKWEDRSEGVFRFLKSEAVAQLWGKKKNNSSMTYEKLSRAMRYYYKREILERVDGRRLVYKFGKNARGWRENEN
Procedure, shortened: as §1

[7] = target: SPI1 (Homo sapiens, UniProt P17947 1-270)
Procedure, shortened: as §1

[8] = target: SPIB (Homo sapiens, UniProt Q01892 1-262)
Procedure, shortened: as §1

[9] = target: T6, ELK3 (Homo sapiens, UniProt P41970 1-407)
T6 sequence: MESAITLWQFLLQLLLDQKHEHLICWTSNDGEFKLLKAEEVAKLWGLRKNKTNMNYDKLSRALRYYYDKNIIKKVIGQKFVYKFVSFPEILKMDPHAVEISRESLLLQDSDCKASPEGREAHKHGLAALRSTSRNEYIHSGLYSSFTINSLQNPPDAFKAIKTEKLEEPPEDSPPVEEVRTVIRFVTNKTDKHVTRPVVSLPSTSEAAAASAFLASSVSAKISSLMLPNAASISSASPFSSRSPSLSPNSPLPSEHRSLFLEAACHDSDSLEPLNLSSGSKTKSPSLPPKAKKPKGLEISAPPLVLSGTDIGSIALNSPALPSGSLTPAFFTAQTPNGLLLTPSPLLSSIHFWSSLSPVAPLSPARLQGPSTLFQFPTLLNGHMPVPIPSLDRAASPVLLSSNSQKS
Procedure, shortened: as §1

ELF1, sequence (P32519 whole entry): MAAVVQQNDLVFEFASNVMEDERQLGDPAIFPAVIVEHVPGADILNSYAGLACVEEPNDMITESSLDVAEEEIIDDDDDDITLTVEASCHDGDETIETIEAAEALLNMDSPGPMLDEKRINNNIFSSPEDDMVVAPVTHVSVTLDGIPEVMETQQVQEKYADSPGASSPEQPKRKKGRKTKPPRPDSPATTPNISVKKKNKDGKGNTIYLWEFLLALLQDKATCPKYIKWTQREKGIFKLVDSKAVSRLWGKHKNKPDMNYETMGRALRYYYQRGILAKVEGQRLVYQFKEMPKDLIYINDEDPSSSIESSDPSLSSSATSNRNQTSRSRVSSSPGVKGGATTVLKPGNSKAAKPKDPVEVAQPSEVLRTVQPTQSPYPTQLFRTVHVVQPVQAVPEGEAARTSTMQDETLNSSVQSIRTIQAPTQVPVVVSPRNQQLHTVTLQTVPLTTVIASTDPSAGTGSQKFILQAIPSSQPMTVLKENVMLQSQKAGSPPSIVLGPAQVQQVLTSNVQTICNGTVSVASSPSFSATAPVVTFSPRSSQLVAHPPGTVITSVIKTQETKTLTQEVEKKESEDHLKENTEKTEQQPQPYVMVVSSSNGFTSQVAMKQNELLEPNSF
SPIB, sequence (Q01892 whole entry): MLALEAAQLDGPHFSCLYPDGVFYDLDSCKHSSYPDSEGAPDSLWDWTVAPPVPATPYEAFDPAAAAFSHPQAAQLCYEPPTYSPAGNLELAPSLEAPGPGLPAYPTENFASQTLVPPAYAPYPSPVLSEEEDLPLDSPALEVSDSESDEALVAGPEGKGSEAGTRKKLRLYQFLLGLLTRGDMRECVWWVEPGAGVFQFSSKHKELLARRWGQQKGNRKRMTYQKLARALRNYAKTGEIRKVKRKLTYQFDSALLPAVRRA

Sequence | binding signal [1] | binding signal [2] | binding signal [3] | binding signal [4] | binding signal [5] | binding signal [6] | binding signal [7] | binding signal [8] | binding signal [9]
CTACCG | 1.44 fold enrichment (6-mer frequency, TF over GST control) | 1.71 fold enrichment (6-mer frequency, TF over GST control) | 1.58 fold enrichment (6-mer frequency, TF over GST control) | 1.5 fold enrichment (6-mer frequency, TF over GST control) | 1.64 fold enrichment (6-mer frequency, TF over GST control) | 1.55 fold enrichment (6-mer frequency, TF over GST control) | 1.52 fold enrichment (6-mer frequency, TF over GST control) | 1.73 fold enrichment (6-mer frequency, TF over GST control) | 1.57 fold enrichment (6-mer frequency, TF over GST control)
TTTTCC | 1.9 fold enrichment (6-mer frequency, TF over GST control) | 1.68 fold enrichment (6-mer frequency, TF over GST control) | 1.71 fold enrichment (6-mer frequency, TF over GST control) | 1.76 fold enrichment (6-mer frequency, TF over GST control) | 1.6 fold enrichment (6-mer frequency, TF over GST control) | 1.76 fold enrichment (6-mer frequency, TF over GST control) | 1.75 fold enrichment (6-mer frequency, TF over GST control) | 1.79 fold enrichment (6-mer frequency, TF over GST control) | 1.82 fold enrichment (6-mer frequency, TF over GST control)
AATCTC | 1.26 fold enrichment (6-mer frequency, TF over GST control) | 1.21 fold enrichment (6-mer frequency, TF over GST control) | 1.28 fold enrichment (6-mer frequency, TF over GST control) | 1.19 fold enrichment (6-mer frequency, TF over GST control) | 1.16 fold enrichment (6-mer frequency, TF over GST control) | 1.27 fold enrichment (6-mer frequency, TF over GST control) | 1.16 fold enrichment (6-mer frequency, TF over GST control) | 1.2 fold enrichment (6-mer frequency, TF over GST control) | 1.15 fold enrichment (6-mer frequency, TF over GST control)
TCTCTT | 1.52 fold enrichment (6-mer frequency, TF over GST control) | 1.34 fold enrichment (6-mer frequency, TF over GST control) | 1.45 fold enrichment (6-mer frequency, TF over GST control) | 1.27 fold enrichment (6-mer frequency, TF over GST control) | 1.47 fold enrichment (6-mer frequency, TF over GST control) | 1.41 fold enrichment (6-mer frequency, TF over GST control) | 1.32 fold enrichment (6-mer frequency, TF over GST control) | 1.38 fold enrichment (6-mer frequency, TF over GST control) | 1.31 fold enrichment (6-mer frequency, TF over GST control)
TCGCTA | 1.17 fold enrichment (6-mer frequency, TF over GST control) | 1.09 fold enrichment (6-mer frequency, TF over GST control) | 1.24 fold enrichment (6-mer frequency, TF over GST control) | 1.07 fold enrichment (6-mer frequency, TF over GST control) | 1.11 fold enrichment (6-mer frequency, TF over GST control) | 1.02 fold enrichment (6-mer frequency, TF over GST control) | 1.04 fold enrichment (6-mer frequency, TF over GST control) | 1.05 fold enrichment (6-mer frequency, TF over GST control) | 1.23 fold enrichment (6-mer frequency, TF over GST control)
TTGGGG | 1.4 fold enrichment (6-mer frequency, TF over GST control) | 1.24 fold enrichment (6-mer frequency, TF over GST control) | 1.33 fold enrichment (6-mer frequency, TF over GST control) | 1.21 fold enrichment (6-mer frequency, TF over GST control) | 1.32 fold enrichment (6-mer frequency, TF over GST control) | 1.27 fold enrichment (6-mer frequency, TF over GST control) | 1.26 fold enrichment (6-mer frequency, TF over GST control) | 1.15 fold enrichment (6-mer frequency, TF over GST control) | 1.31 fold enrichment (6-mer frequency, TF over GST control)
TAATGC | 1.26 fold enrichment (6-mer frequency, TF over GST control) | 1.22 fold enrichment (6-mer frequency, TF over GST control) | 1.26 fold enrichment (6-mer frequency, TF over GST control) | 1.18 fold enrichment (6-mer frequency, TF over GST control) | 1.16 fold enrichment (6-mer frequency, TF over GST control) | 1.22 fold enrichment (6-mer frequency, TF over GST control) | 1.1 fold enrichment (6-mer frequency, TF over GST control) | 1.24 fold enrichment (6-mer frequency, TF over GST control) | 1.29 fold enrichment (6-mer frequency, TF over GST control)
TTAACG | 1.12 fold enrichment (6-mer frequency, TF over GST control) | 1.17 fold enrichment (6-mer frequency, TF over GST control) | 1.21 fold enrichment (6-mer frequency, TF over GST control) | 1.17 fold enrichment (6-mer frequency, TF over GST control) | 1.23 fold enrichment (6-mer frequency, TF over GST control) | 1.15 fold enrichment (6-mer frequency, TF over GST control) | 1.26 fold enrichment (6-mer frequency, TF over GST control) | 1.26 fold enrichment (6-mer frequency, TF over GST control) | 1.32 fold enrichment (6-mer frequency, TF over GST control)
TATAGG | 1.14 fold enrichment (6-mer frequency, TF over GST control) | 1.06 fold enrichment (6-mer frequency, TF over GST control) | 1.19 fold enrichment (6-mer frequency, TF over GST control) | 1.18 fold enrichment (6-mer frequency, TF over GST control) | 1.15 fold enrichment (6-mer frequency, TF over GST control) | 1.28 fold enrichment (6-mer frequency, TF over GST control) | 1.23 fold enrichment (6-mer frequency, TF over GST control) | 1.27 fold enrichment (6-mer frequency, TF over GST control) | 1.08 fold enrichment (6-mer frequency, TF over GST control)
